Measurements: PubChem BioAssay AID1159580 (chemical genetic matrix, 2015)
Hit rate of the full screen: of about 5,500 compounds, about 2,000 (36%) were called active. Another 18% or so got no clear call; they are omitted. No stated cut-off is given here; in the data, active means normalized growth mostly below about 0.91 (no sharp cut-off); inconclusive means no clear call, values can overlap the other calls; inactive means mostly above about 0.92. This is one part of the list.

Assay: chemical genetic growth profiling, strain panel (AID 1159580);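 further: tested at 20 µM; growth read once vehicle control cultures reached saturation at 30 °C; 1 = growth at the plate median or of vehicle wells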
Settings: growth OD

Measured: normalized growth

CC(=O)NC(=O)/C(C#N)=C/N1CCN(Cc2ccccc2)CC1
inactive: S. cerevisiae deletion strains, locus YAL013W, strain DEP1, stronger effect = lower value 0.987 | S. cerevisiae deletion strains, locus YBR229C, strain ROT2, stronger effect = lower value 0.989 | S. cerevisiae deletion strains, locus YDL101C, strain DUN1, stronger effect = lower value 1.01 | S. cerevisiae deletion strains, locus YDL134C, strain PPH21, stronger effect = lower value 1.01 | S. cerevisiae deletion strains, locus YDR150W, strain NUM1, stronger effect = lower value 0.969 | S. cerevisiae deletion strains, locus YEL061C, strain CIN8, stronger effect = lower value 0.996 | S. cerevisiae deletion strains, locus YGR078C, strain PAC10, stronger effect = lower value 0.994 | S. cerevisiae deletion strains, locus YHR030C, strain SLT2, stronger effect = lower value 0.947 | S. cerevisiae deletion strains, locus YHR087W, strain rtc3, stronger effect = lower value 0.994 | S. cerevisiae deletion strains, locus YJR043C, strain POL32, stronger effect = lower value 0.976 | S. cerevisiae deletion strains, locus YJR075W, strain HOC1, stronger effect = lower value 1.01 | S. cerevisiae deletion strains, locus YKL190W, strain CNB1, stronger effect = lower value 1 | S. cerevisiae deletion strains, locus YLR039C, strain RIC1, stronger effect = lower value 1.01 | S. cerevisiae deletion strains, locus YLR058C, strain SHM2 (second series), stronger effect = lower value 0.988 | S. cerevisiae deletion strains, locus YLR085C, strain ARP6, stronger effect = lower value 1.07 | S. cerevisiae deletion strains, locus YLR262C, strain YPT6, stronger effect = lower value 0.982 | S. cerevisiae deletion strains, locus YML094W, strain GIM5, stronger effect = lower value 1.01 | S. cerevisiae deletion strains, locus YMR219W, strain ESC1, stronger effect = lower value 1 | S. cerevisiae deletion strains, locus YMR263W, strain SAP30, stronger effect = lower value 0.997 | S. cerevisiae deletion strains, locus YMR307W, strain GAS1, stronger effect = lower value 1.11 | S. cerevisiae deletion strains, locus YNL128W, strain TEP1, stronger effect = lower value 0.981 | S. cerevisiae deletion strains, locus YNL153C, strain GIM3, stronger effect = lower value 0.977 | S. cerevisiae deletion strains, locus YNL298W, strain CLA4 (second series), stronger effect = lower value 0.95 | S. cerevisiae deletion strains, locus YNL322C, strain KRE1, stronger effect = lower value 0.991 | S. cerevisiae deletion strains, locus YNR030W, strain Alg12, stronger effect = lower value 0.987 | S. cerevisiae deletion strains, locus YPL055C, strain LGE1, stronger effect = lower value 1.05 | S. cerevisiae deletion strains, locus YPL241C, strain CIN2, stronger effect = lower value 0.989 | S. cerevisiae deletion strains, locus YPR135W, strain CTF4, stronger effect = lower value 0.886 | S. cerevisiae strains, strain wild type, stronger effect = lower value 0.974
